Here are results for one sequence from article PMC7862700, “An all-to-all approach to the identification of sequence-specific readers for epigenetic DNA modifications on cytosine”.

Test in all cases: DAPPL (digital affinity profiling via proximity ligation, sequencing); 10 mM Tris-HCl pH 7.5, 50 mM NaCl, 1 mM DTT, 4% glycerol, room temperature, 30 min; GST-TFs on glutathione beads, 16-mer random dsDNA library, 0.1% formaldehyde crosslink after washing; high values mean tight binding
Common to all, as to conditions: protein: recombinant; tags: N-terminal GST; dsDNA, one strand shown

One assay addresses T1, FLI1 (Homo sapiens, UniProt Q01543 1-452).
T1 sequence: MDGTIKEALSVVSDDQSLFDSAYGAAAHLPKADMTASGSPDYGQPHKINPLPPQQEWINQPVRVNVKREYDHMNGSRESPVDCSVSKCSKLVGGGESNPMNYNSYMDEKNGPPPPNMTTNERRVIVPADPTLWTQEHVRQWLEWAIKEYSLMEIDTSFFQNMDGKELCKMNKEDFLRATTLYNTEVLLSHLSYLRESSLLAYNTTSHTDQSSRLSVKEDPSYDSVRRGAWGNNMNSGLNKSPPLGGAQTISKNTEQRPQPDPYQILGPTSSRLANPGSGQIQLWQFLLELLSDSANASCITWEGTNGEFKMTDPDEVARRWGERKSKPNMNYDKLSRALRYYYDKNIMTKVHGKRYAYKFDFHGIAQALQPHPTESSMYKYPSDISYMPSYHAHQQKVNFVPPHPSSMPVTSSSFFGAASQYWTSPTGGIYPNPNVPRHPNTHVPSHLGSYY
A digest of the protocol: (§1)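 After expression in yeast as GST fusions, human transcription factors were bound to glutathione beads, DNA-barcoded and mixed with a tag-only sample. The pools were incubated with 200 nmole of a 16-mer random double-stranded DNA library in Tris/NaCl/DTT/glycerol buffer (30 min, room temperature), washed and crosslinked with 0.1% formaldehyde. Proximity ligation with BsaI/T4 ligase ran for 1 h at 37 °C, before PCR amplification and sequencing on an Illumina NextSeq500. Binding signal is a hexamer's read frequency for a factor divided by its frequency for the tag-only sample.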

The target of the next assay is T2, ELK1 (Homo sapiens, UniProt P19419 1-428).
T2 sequence: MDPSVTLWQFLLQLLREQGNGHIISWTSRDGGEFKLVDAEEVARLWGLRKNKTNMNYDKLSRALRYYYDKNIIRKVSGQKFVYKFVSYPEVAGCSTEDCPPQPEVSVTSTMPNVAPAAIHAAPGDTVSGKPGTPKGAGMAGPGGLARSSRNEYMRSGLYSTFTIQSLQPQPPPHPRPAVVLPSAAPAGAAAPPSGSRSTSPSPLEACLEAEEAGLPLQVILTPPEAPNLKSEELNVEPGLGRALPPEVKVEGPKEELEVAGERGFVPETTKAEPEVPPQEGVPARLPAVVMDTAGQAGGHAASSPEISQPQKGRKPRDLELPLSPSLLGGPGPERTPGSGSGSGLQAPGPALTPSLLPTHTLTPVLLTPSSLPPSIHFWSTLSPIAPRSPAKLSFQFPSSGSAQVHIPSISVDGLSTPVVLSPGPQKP
The essentials: as §1

The target in another assay is T3, GABPA (Homo sapiens, UniProt Q06546 1-454).
T3 sequence: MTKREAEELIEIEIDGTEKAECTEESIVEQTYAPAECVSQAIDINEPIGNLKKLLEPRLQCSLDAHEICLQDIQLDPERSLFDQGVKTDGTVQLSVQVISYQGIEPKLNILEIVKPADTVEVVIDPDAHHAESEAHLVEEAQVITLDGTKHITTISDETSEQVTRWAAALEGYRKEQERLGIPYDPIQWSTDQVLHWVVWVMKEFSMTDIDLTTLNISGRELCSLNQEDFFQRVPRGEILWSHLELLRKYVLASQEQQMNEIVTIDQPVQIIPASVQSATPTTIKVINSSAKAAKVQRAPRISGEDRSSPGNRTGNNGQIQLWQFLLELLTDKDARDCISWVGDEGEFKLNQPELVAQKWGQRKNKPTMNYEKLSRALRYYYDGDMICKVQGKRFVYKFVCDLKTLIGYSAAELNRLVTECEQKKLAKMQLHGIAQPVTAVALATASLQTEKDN
The essentials:
as §1

A further assay addresses T4, ERG (Homo sapiens, UniProt P11308 1-479).
T4 sequence: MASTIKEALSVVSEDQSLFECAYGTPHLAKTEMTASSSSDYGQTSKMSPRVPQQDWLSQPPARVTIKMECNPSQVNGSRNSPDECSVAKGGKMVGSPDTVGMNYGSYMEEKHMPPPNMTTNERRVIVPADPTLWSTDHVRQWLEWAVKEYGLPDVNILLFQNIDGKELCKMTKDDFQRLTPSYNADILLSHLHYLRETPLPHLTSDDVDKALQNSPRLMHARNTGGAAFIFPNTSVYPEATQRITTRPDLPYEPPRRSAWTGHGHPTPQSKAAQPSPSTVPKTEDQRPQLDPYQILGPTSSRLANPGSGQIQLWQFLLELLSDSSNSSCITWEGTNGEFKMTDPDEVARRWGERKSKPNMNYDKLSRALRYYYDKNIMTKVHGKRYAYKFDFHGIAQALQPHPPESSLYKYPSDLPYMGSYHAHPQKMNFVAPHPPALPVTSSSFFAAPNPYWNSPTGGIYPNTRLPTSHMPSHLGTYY
The essentials: as §1

For the next assay, the target named is ELF1 (Homo sapiens, UniProt P32519 1-619). The essentials: as §1
In another assay the target is T5, EHF (Homo sapiens, UniProt Q9NZC4 1-300).
T5 sequence: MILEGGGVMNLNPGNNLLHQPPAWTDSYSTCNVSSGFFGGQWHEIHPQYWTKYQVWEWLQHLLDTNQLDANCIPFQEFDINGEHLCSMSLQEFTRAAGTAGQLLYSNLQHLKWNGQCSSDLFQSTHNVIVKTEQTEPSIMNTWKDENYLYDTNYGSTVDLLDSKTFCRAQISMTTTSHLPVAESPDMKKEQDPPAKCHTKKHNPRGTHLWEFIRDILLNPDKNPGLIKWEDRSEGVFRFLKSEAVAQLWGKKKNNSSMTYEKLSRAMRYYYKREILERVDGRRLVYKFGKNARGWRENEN
A digest of the protocol:
as §1

Another assay has as its target SPI1 (Homo sapiens, UniProt P17947 1-270). The essentials:
as §1

A further assay deals with SPIB (Homo sapiens, UniProt Q01892 1-262). The essentials: as §1
The target in the next assay is T6, ELK3 (Homo sapiens, UniProt P41970 1-407).
T6 sequence: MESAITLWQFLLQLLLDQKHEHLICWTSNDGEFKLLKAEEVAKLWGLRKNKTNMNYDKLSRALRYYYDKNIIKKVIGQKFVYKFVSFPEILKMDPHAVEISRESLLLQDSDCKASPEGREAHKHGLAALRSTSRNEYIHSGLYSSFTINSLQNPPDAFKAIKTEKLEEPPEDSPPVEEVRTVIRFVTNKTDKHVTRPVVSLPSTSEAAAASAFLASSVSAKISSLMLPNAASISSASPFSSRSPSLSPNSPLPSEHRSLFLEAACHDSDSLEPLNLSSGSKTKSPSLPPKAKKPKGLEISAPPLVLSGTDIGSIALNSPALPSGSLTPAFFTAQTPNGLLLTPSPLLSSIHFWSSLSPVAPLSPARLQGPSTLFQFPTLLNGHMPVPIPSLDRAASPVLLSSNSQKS
The essentials: as §1

In a further assay the target is T7, FEV (Homo sapiens, UniProt Q99581 1-238).
T7 sequence: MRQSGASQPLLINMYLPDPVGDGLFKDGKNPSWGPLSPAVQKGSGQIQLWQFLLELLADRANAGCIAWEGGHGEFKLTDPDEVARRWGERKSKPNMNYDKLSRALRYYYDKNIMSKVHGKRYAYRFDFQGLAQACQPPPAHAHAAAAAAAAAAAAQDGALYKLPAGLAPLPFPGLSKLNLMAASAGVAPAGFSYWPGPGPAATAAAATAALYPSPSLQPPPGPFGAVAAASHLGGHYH
A digest of the protocol:
as §1

Another assay addresses ETV5 (Homo sapiens, UniProt P41161 1-510). The essentials:
as §1

Another assay has as its target T8, SPIC (Homo sapiens, UniProt Q8N5J4 1-248).
T8 sequence: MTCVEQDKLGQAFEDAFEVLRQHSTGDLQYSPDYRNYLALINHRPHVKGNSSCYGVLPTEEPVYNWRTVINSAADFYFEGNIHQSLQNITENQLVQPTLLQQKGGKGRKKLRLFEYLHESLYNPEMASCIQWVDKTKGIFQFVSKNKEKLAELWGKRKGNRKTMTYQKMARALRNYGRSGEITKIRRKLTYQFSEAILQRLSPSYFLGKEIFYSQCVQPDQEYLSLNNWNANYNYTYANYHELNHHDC
A digest of the protocol:
as §1

The target of the next assay is ELF4 (Homo sapiens, UniProt Q99607 1-663). The essentials:
as §1

In the next assay the target is ETV1 (Homo sapiens, UniProt P50549 1-477). The essentials: as §1
The next assay has as its target T9, ERF (Homo sapiens, UniProt P50548 1-548).
T9 sequence: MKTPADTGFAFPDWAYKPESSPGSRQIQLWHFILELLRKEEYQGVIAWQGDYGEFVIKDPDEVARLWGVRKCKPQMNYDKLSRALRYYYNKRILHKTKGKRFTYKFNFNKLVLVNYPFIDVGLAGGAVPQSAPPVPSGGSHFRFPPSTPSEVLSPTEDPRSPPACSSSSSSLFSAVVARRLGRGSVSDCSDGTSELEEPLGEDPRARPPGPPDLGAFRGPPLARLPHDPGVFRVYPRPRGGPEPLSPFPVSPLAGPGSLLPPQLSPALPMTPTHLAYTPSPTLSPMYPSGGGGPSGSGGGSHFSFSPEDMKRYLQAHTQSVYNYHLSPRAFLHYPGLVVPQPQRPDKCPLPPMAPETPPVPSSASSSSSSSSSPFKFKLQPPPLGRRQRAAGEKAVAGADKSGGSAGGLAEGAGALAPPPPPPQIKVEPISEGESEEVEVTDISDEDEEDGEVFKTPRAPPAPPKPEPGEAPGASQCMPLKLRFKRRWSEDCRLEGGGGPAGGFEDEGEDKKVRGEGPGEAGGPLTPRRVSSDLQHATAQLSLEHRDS
The essentials:
as §1

A further assay has as its target T10, ETV3L (Homo sapiens, UniProt Q6ZN32 1-361).
T10 sequence: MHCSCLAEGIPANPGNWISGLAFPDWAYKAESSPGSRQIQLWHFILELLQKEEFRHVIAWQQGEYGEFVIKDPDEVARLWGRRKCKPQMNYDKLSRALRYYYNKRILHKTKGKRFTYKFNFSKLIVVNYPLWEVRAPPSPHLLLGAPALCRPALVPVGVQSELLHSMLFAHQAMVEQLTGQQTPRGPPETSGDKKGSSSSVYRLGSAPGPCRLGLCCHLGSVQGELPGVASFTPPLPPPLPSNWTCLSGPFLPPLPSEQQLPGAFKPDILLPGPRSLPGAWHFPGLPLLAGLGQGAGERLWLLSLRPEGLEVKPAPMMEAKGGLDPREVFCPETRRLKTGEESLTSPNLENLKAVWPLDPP
The essentials: as §1

The target of a further assay is T11, ETS2 (Homo sapiens, UniProt P15036 1-469).
T11 sequence: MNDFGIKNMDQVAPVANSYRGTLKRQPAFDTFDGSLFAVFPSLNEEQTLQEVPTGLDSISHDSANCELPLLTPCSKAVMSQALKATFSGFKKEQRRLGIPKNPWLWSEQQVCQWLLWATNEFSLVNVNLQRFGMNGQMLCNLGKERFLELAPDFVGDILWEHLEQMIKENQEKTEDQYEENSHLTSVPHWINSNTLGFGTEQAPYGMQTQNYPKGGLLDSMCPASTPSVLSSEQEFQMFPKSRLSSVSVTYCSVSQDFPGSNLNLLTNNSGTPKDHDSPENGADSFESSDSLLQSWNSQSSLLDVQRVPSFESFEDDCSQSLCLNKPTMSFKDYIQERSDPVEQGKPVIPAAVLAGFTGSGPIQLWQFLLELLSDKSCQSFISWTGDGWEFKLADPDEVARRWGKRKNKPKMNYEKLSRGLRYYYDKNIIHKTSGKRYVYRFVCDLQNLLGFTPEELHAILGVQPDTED
The essentials:
as §1

The target of a further assay is T12, ELF5 (Homo sapiens, UniProt Q9UKW6-2 1-255).
T12 sequence: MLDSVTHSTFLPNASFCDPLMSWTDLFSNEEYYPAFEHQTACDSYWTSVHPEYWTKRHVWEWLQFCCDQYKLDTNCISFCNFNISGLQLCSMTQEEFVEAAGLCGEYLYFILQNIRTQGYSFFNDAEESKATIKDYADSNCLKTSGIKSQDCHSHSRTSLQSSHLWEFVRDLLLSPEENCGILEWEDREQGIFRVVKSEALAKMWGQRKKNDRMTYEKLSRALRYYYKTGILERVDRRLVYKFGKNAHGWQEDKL
A digest of the protocol:
as §1

The next assay deals with T13, ETV3 (Homo sapiens, UniProt P41162-2 1-143).
T13 sequence: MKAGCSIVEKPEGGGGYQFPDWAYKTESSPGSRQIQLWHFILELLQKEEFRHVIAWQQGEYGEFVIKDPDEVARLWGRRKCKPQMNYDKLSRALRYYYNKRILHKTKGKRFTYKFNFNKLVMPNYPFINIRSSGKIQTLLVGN
The essentials: as §1

The next assay has as its target ETV6 (Homo sapiens, UniProt P41212 1-452). The essentials:
as §1

Chain of ELF4 (Q99607 whole entry): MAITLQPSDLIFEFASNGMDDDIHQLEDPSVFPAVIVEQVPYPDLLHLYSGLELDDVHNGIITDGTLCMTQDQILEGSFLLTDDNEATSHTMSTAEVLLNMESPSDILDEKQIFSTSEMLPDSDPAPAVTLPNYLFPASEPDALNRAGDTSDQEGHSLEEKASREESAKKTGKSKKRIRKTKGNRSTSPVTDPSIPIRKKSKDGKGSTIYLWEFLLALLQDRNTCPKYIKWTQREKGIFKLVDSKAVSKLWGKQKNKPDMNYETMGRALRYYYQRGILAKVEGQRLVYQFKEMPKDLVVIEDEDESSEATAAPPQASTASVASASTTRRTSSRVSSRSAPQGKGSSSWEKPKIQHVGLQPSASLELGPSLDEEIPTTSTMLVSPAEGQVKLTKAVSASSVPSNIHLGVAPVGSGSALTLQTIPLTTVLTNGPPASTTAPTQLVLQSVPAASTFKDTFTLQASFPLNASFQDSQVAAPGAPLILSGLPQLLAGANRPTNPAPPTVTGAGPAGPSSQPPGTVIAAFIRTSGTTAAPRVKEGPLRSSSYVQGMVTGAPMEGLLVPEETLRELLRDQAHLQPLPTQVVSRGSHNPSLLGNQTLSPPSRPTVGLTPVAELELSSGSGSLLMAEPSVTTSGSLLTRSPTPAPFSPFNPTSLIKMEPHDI
Chain of SPIB (Q01892 whole entry): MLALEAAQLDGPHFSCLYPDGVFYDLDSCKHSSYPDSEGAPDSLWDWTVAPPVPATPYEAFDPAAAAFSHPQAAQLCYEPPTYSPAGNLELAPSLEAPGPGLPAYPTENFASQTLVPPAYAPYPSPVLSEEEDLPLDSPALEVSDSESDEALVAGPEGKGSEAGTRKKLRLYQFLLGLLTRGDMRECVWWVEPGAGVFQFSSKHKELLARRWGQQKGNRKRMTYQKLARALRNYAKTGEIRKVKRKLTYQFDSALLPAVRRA
Chain of ETV1 (P50549 whole entry): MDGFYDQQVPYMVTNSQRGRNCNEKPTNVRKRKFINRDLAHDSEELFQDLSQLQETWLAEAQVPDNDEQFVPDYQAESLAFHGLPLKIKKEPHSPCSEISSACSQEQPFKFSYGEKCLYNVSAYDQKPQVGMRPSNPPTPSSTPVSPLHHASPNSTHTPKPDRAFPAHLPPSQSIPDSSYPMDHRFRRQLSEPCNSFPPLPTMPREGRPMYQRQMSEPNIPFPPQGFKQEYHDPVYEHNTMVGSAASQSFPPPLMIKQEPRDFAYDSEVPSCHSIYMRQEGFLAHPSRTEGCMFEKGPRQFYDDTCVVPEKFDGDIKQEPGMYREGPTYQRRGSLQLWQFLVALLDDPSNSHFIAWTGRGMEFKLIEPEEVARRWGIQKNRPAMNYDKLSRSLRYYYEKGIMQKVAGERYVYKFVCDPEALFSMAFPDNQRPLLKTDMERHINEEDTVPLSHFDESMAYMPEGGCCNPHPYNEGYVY
Chain of ETV6 (P41212 whole entry): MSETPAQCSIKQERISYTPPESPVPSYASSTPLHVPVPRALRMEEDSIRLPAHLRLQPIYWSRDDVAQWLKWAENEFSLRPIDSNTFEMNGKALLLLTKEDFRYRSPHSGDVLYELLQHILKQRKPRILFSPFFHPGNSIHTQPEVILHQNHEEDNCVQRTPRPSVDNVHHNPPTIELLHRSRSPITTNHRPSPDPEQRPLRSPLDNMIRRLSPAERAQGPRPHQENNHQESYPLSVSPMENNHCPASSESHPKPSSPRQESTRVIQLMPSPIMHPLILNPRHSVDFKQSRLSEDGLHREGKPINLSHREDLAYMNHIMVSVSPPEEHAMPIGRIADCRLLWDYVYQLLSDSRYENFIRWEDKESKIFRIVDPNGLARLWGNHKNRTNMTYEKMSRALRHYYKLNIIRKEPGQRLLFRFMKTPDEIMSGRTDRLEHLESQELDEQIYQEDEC
Chain of ELF1 (P32519 whole entry): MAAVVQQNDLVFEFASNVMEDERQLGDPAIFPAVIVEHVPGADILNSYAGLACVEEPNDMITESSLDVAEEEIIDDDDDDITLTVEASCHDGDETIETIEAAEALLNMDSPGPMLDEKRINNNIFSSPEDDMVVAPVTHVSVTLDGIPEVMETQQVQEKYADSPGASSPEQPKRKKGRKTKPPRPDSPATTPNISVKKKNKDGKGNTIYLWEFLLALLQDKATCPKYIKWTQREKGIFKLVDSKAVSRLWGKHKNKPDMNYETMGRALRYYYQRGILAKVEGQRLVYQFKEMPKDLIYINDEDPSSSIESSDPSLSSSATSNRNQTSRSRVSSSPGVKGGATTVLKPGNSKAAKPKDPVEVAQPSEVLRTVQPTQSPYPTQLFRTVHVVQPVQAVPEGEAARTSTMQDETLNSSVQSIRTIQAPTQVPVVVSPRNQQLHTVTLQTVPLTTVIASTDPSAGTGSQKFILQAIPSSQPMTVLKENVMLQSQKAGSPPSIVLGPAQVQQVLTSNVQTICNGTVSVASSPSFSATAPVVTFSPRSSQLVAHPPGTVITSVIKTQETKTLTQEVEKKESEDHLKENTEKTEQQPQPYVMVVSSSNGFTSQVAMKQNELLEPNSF
Chain of ETV5 (P41161 whole entry): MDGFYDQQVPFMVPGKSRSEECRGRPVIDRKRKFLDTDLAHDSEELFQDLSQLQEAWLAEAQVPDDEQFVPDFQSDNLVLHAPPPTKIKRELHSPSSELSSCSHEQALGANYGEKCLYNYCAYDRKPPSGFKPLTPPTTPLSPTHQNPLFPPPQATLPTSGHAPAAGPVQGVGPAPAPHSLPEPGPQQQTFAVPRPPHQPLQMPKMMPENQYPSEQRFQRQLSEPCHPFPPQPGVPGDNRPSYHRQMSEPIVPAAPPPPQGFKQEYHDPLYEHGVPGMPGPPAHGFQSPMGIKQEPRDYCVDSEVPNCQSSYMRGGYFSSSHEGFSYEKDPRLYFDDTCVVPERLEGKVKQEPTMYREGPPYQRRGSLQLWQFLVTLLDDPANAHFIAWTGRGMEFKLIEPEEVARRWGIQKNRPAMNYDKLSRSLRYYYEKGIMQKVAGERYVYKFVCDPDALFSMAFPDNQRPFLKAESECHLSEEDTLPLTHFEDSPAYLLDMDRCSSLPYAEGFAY

Regarding GTCCCA, the binding signal with FLI1 is 1.03 fold enrichment (6-mer frequency, TF over GST control); with ELK1, 1.14 fold enrichment (6-mer frequency, TF over GST control); with GABPA, 1.11 fold enrichment (6-mer frequency, TF over GST control); in the assay with ERG, 1.17 fold enrichment (6-mer frequency, TF over GST control); in the assay with ELF1, 1.14 fold enrichment (6-mer frequency, TF over GST control); with EHF, 1.1 fold enrichment (6-mer frequency, TF over GST control). Also, the binding signal with SPI1 was 1.13 fold enrichment (6-mer frequency, TF over GST control); with SPIB it was 1.06 fold enrichment (6-mer frequency, TF over GST control); with ELK3, 1.18 fold enrichment (6-mer frequency, TF over GST control); in the assay with FEV it was 1.12 fold enrichment (6-mer frequency, TF over GST control); with ETV5, 1.05 fold enrichment (6-mer frequency, TF over GST control); with SPIC, 1.12 fold enrichment (6-mer frequency, TF over GST control). The binding signal in the assay with ELF4 is 1.13 fold enrichment (6-mer frequency, TF over GST control); with ETV1 it was 1.14 fold enrichment (6-mer frequency, TF over GST control); with ERF, 1.12 fold enrichment (6-mer frequency, TF over GST control); in the assay with ETV3L, 1.13 fold enrichment (6-mer frequency, TF over GST control); with ETS2 it was 1.05 fold enrichment (6-mer frequency, TF over GST control); with ELF5, 1.12 fold enrichment (6-mer frequency, TF over GST control). Besides, the binding signal with ETV3 was 1.07 fold enrichment (6-mer frequency, TF over GST control); with ETV6 it was 1.03 fold enrichment (6-mer frequency, TF over GST control).
